Screens: PubChem, National Center for Advancing Translational Sciences (NCATS)
KCNH2 3.1 inh – blocks the human KCNH2 3.1 channel isoform. activity change, % (tested at about 1.8 µM). 340,000 tested, 0.95% active. U2OS KCNH2 3.1, thallium flux FluxOr; active compounds read low;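 active = maximum activity change below -70%; inconclusive = maximum activity change from -70% to -50%; inactive = maximum activity change above -50%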;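 note: thallium influx rate constant from kinetic fluorescence after stimulation buffer; % is set by controls: 0 for no effect and ±100 for the full control effect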
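We transduce U2OS cells with the mutant 3.1 virus, culture them overnight, load FluxOr with Red40 quencher for 45 min, then add stimulation buffer and read kinetically for 2 min to derive a normalized rate constant.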
KB-V1 cytotox – kills drug-selected multidrug resistant KB-V1 cells; KB-V1 MDR cells viability, CellTiter-Glo, 72 h; Potency, µM (series often up to 46.1 µM), most hits filed as cytotoxic; 400,000 tested, 3.4% active; AID 1347076; note: potency is the fitted concentration of half-maximal effect; % is set by controls: 0 for no effect and ±100 for the full control effect; nearly all actives have a fitted effect of over 60% in size
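Following 72 h at 37 degrees C with compound, KB-V1 cell viability was read by CellTiter-Glo luminescence, medium being phenol-red-free DMEM plus 10% FBS; concentration-response parameters came from normalized, curve-fitted qHTS data.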
MCF10A rereplic – DNA re-replication induction in MCF 10a cells. MCF 10A DNA re-replication, Hoechst nuclear intensity, 48 h. Potency, µM (series often up to 46.1 µM), inactives show at the top dose activity, positive = re-replication, hits mostly activators. 350,000 tested, 2.9% active. AID 624296; note: potency is the fitted concentration of half-maximal effect; % of control where 0% means no effect; nearly all actives have a fitted effect of over 50% in size
SW480 rereplic – DNA re-replication induction in SW480 cells. 340,000 tested, 1.8% active. SW480 DNA re-replication, Hoechst DNA content imaging, 48 h. AID 624297. Potency, µM (top dose mostly 46.1 µM), inactives show at the highest dose re-replication activation, most hits filed as activators; note: potency is the fitted concentration of half-maximal effect; % of control where 0% means no effect; nearly all actives have a fitted effect of over 55% in size
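SW480 cells exposed to compounds for 48 hr at 37 C, 5% CO2, then Hoechst-stained 40 min. Nuclear DNA content imaged by fluorescence scanning (405 nm excitation, 500-530 nm emission); re-replication scored as increased high-intensity nuclei.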
hERG WT inh – KCNH2 (human, wildtype) channel inhibition | AID 720551 | 340,000 tested, 0.37% active | activity change, % at 1.84 µM | U2OS, BacMam KCNH2, thallium flux FluxOr; active compounds read low;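 active = maximum activity change below -70%; inconclusive = maximum activity change between -70% and -50%; inactive = maximum activity change above -50%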; note: % is set by controls: 0 for no effect and ±100 for the full control effect
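U2OS cells were transduced with wild-type KCNH2 virus (2.03 x 10^8 / mL) for 4 h at room temperature, then cultured overnight at 37 C. Thallium flux was read with FluxOr dye. Rate constants were normalized to DMSO controls.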
KB-3-1 tox – kills parental KB-3-1 adenocarcinoma cells | KB-3-1 viability, CellTiter-Glo ATP luminescence, 72 h | Potency, µM (titrated, usually from 46.1 µM), usual class: cytotoxic | 400,000 tested, 1.4% active; note: potency is the fitted concentration of half-maximal effect; % is set by controls: 0 for no effect and ±100 for the full control effect; nearly all actives have a fitted effect of over 60% in size
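Cytotoxicity measured as CellTiter-Glo luminescence after 72 h at 37 C. Compound titrations were pinned onto drug-naive KB-3-1 parental adenocarcinoma cells grown in DMEM with 10% FBS, and normalized data fitted to concentration-response curves.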
* marks the source's active call; other numbers are inactive results; i = inactive; ? = inconclusive; . = no result given; ! = a repeat was not active. A selection: hits, their analogues and other compounds. The true share with any hit is near 7.6%. Unless noted, calls come from the whole dose curve; as a rule, active = well fitted curve in the direction sought with a large enough effect; inconclusive = small, poorly fitted or top-dose-only effect, or another doubt; inactive = no such curve, though single readings can be large; an effect the other way counts as inactive or inconclusive.

SMILES	KCNH2 3.1 inh	KB-V1 cytotox	MCF10A rereplic	SW480 rereplic	hERG WT inh	KB-3-1 tox
Cc1cccn2c(=O)c(/C=C(\C#N)C(=O)NC3CCS(=O)(=O)C3)c(Oc3ccc(F)cc3)nc12 (stereo unspecified)	7.3	i	?	?	4.3	?
Cc1cccc(OCCNC(=O)c2ccc(Oc3ccc(C(F)(F)F)cc3[N+](=O)[O-])cc2)c1	-6.9	i	7.4%	1.3%	-3.7	i
COc1ccc(C(CCc2ccc(C)o2)NC(=O)Nc2ccc(OC)cc2OC)cc1 (stereo unspecified)	-5.4	7.31µM*	-2.8%	2.0%	41.9	i
NC(=O)CC(NC(=O)c1ccccc1)c1ccc(NC2CCN(Cc3ccccc3)CC2)c([N+](=O)[O-])c1 (stereo unspecified)	2.2	i	-8.0%	0.4%	-6.4	i
COc1ccc(/C=C/c2nnc(NC(=O)CSc3ccc(Cl)cc3)s2)cc1	-1.8	i	13.7%	?	6.1	i
COc1ccc(C(=O)Nc2nc3c(s2)CCCC3)cc1S(=O)(=O)N1CCCc2ccccc21	-10.8	5.17µM*	?	?	-13.9	?
COc1ccc(Nc2ccnc(Nc3ccc(OC)cc3)n2)cc1	6.3	16.4µM*	23.1µM*	?	0.6	?
CCCC1=C(C(=O)OCC)C(c2ccc(OC)c(C)c2OC)C(C#N)=C(N)O1 (stereo unspecified)	3.2	i	12.7%	5.1%	4.6	i
CN(Cc1ccccc1)C(=O)c1[nH]cnc1C(=O)Nc1nccs1	12.7	i	?	-7.9%	1.1	i
COc1ccccc1Nc1ccc([N+](=O)[O-])cc1N	-14.0	i	?	-7.5%	-2.8	?
COc1cc(-c2ccc(NC(=O)CN3CCC(C)CC3)c(OC)c2)ccc1NC(=O)CN1CCC(C)CC1	0.9	16.4µM*	?	-1.9%	0.0	?
COc1ccc(C2=NOC(C(=O)Nc3ccc4c(c3)OCCO4)C2)cc1OC (stereo unspecified)	-1.5	i	6.1%	-3.0%	-11.9	i
O=S(=O)(c1ccc(Cl)cc1)c1nc(-c2cccc(Br)c2)oc1NCc1ccccc1	.	16.4µM*	.	.	.	?
CCOC(=O)N1CCN(C(=O)c2ccc(OC(C)=O)cc2)CC1	10.9	i	-8.3%	-12.8%	-3.5	i
CN(C)c1nccc(N(Cc2ccccc2)Cc2ccccc2)c1C#N	-9.5	13µM*	?	-3.0%	-1.9	?
Cc1ccc(-n2ncc3c(N4CCN(C)CC4)ncnc32)cc1	.	i	.	.	.	i
COc1cc2[nH]c(=O)c(C(=O)NCc3ccc(F)cc3)c(O)c2cc1OC	9.9	i	20.6%	-3.7%	-18.2	i
CN1CCN(c2ccccc2NC(=O)c2c(F)cccc2F)CC1	7.7	i	-3.7%	-2.9%	17.8	i
Cc1cc(OC2CCCCC2)nc(-c2ccccc2O)n1	-13.2	i	20.6µM*	10.0%	0.0	i
CCNC(=S)Nc1ccc(N(c2ccccc2)C(C)C)cc1	26.6	13µM*	?	9.3%	-3.6	20.6µM*
O=C(Nc1c(Cl)cc2c(c1Cl)Cc1cc([N+](=O)[O-])ccc1-2)C(Cl)Cl	-19.5	?	18.4µM*	?	-4.9	?
NC(=O)Cc1ccc(C(=O)c2ccccc2)s1	17.1	i	9.7%	-16.3%	36.0	i
CSC(=NS(=O)(=O)c1ccccc1)NNC(=O)c1c(-c2c(Cl)cccc2Cl)noc1C	.	i	.	.	.	i
CC1(C(=O)NCc2ccco2)Cc2c(-c3ccc(C(N)=O)cc3)ccnc2O1 (stereo unspecified)	.	i	.	.	.	18.4µM*
Clc1ccccc1Cn1nnc2c(N3CCOCC3)nc(C3CC3)nc21	-2.3	3.66µM*	-3.5%	-6.9%	23.0	i
SMILES	KCNH2 3.1 inh	KB-V1 cytotox	MCF10A rereplic	SW480 rereplic	hERG WT inh	KB-3-1 tox
Cc1cccc(C2CC(=O)Nc3cc4c(cc32)OCO4)c1 (stereo unspecified)	.	i	.	.	.	?
CCOc1ccc(C(=O)NC(=S)N2CCN(c3ccc(C(F)(F)F)cc3[N+](=O)[O-])CC2)cc1	-70.4*	i	28.1%	?	?	i
O=C(Nc1ncc2c(n1)-c1ccccc1CC2)c1ccc(Cl)cc1	-3.8	9.2µM*	9.7%	13.7%	-3.1	i
CN(c1ccccc1)S(=O)(=O)c1cccc(NC(=O)COc2cccc([N+](=O)[O-])c2)c1	-25.6	18.4µM*	1.5%	-2.1%	31.0	i
O=Cc1cc2cc3c(cc2nc1Cl)OCCO3	34.5	i	-3.7%	-6.2%	-1.0	i
Cn1c(=O)oc2cc(S(=O)(=O)N3CCC(C(=O)N4CCN(c5cccc(Cl)c5)CC4)CC3)ccc21	.	i	.	.	.	i
O=C(Nc1ccc(Cl)c(Cl)c1)c1ccc(Cn2c(=O)[nH]c3ccsc3c2=O)cc1	-19.6	i	16.4µM*	1.1%	2.2	?
CC1(C)Cc2cccc(OCC(=O)NCCc3ccc(S(N)(=O)=O)cc3)c2O1	-4.7	25.9µM*	-3.8%	-6.4%	4.2	i
O=C(NCc1ccccc1)C1C(c2ccc3c(c2)OCO3)=Nc2ccccc2N1C(=O)c1ccco1 (stereo unspecified)	.	?	.	.	.	7.31µM*
COc1ccccc1CNC(=O)Nc1nnc(-c2ccncc2)s1	.	i	.	.	.	?
Cc1[nH]c2ccc(C(=O)N3CCN(c4ccccc4F)CC3)cc2c1C	.	i	.	.	.	i
Cc1ccc2nc(Cl)c(/C=N/NC(=O)c3ccccc3O)cc2c1	-14.2	i	?	-61.2%	-1.7	i
c1cc(-c2ccc(N3CCOCC3)cc2)n2ccnc2c1	.	i	.	.	.	i
Cc1ccc(NC(=O)c2ccc(Cl)c(NC(=O)c3cccs3)c2)cc1	11.7	i	-15.7%	29.1%	20.8	i
Cc1cccc(C(=O)Nc2sc(C)c(-c3ccccc3)c2C#N)c1	-28.8	?	9.2µM*	-3.5%	-3.6	i
CCCCn1c(=O)[nH]c(=O)c2c1nc(-c1ccc(-c3ccc(F)cc3)o1)n2C	-1.4	i	10.3µM*	?	-3.9	i
O=C(c1cc(COc2ccc(F)cc2F)on1)N1CCN(C2CCCC2)C(=O)C1	1.0	5.17µM*	12.2%	-7.4%	-29.7	i
COc1cccc(-c2cc(C(=O)Nc3cnn(Cc4ccc(Cl)cc4Cl)c3)no2)c1	.	i	.	.	.	i
Cc1ccc(/C=N/NC(=O)c2nnn(-c3nonc3N)c2CSc2ccccc2)s1	4.2	i	20.6µM*	13µM*	18.6	i
